What was measured:
Test in all cases: DAPPL (digital affinity profiling via proximity ligation, sequencing); 10 mM Tris-HCl pH 7.5, 50 mM NaCl, 1 mM DTT, 4% glycerol, room temperature, 30 min; GST-TFs on glutathione beads, 16-mer random dsDNA library, 0.1% formaldehyde crosslink after washing; high values mean tight binding
FEV = target: T1, FEV (Homo sapiens, UniProt Q99581 1-238); conditions: protein: recombinant; tags: N-terminal GST; dsDNA, one strand shown
T1 sequence: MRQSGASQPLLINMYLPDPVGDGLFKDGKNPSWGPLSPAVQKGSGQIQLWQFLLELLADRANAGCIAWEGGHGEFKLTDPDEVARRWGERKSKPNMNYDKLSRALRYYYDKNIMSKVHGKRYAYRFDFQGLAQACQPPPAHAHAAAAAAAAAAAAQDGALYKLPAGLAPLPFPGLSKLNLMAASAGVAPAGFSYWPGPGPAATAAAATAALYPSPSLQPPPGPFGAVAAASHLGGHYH
In short: (§1)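 In yeast, human transcription factors were expressed with a GST fusion, then pulled down on glutathione beads and given DNA barcodes. Pooled with a tag-only sample, they were exposed to 200 nmole of a 16-mer random double-stranded DNA library (Tris/NaCl/DTT/glycerol buffer, room temperature, 30 min), washed, crosslinked with 0.1% formaldehyde, proximity-ligated using BsaI/T4 ligase for 1 h at 37 °C, PCR-amplified and read on an Illumina NextSeq500. Each hexamer's frequency of reads for a factor, divided by the matching frequency for the tag-only sample, gives the binding signal.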

ETV5 = ETV5 (Homo sapiens, UniProt P41161 1-510); conditions: protein: recombinant; tags: N-terminal GST; dsDNA, one strand shown
Sequence of ETV5 (P41161 whole entry): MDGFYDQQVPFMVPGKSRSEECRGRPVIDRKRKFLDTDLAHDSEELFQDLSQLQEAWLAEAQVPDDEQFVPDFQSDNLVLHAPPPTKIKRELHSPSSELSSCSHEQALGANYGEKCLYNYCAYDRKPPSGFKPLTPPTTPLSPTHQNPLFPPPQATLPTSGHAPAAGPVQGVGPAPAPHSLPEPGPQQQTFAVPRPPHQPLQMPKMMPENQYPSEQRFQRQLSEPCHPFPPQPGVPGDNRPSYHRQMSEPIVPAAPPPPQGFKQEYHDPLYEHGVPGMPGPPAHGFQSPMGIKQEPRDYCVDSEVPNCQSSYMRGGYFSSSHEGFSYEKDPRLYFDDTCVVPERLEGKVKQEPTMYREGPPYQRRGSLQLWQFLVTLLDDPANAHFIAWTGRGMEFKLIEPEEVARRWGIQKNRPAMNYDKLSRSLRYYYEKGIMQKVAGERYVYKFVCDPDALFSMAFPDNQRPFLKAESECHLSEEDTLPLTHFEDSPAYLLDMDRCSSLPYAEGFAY
In short: as §1

HSF1 = HSF1 (Homo sapiens, UniProt Q00613 1-529); conditions: protein: recombinant; tags: N-terminal GST; chain copies: 3; dsDNA, one strand shown
Sequence of HSF1 (Q00613 whole entry): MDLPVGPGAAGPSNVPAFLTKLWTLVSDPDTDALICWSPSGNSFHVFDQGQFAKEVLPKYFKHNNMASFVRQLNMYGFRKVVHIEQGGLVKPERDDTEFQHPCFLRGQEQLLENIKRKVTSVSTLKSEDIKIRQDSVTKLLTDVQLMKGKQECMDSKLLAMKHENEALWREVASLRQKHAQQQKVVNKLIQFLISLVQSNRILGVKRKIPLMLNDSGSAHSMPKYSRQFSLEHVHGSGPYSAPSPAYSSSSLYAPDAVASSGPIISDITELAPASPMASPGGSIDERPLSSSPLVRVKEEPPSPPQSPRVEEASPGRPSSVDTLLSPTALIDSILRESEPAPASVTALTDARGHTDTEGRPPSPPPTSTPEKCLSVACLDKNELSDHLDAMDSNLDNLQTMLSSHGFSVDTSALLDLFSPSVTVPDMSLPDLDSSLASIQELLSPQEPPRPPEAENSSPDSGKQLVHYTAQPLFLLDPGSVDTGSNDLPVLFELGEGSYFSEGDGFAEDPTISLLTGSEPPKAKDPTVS
In short: as §1

SPIC = target: T2, SPIC (Homo sapiens, UniProt Q8N5J4 1-248); conditions: protein: recombinant; tags: N-terminal GST; dsDNA, one strand shown
T2 sequence: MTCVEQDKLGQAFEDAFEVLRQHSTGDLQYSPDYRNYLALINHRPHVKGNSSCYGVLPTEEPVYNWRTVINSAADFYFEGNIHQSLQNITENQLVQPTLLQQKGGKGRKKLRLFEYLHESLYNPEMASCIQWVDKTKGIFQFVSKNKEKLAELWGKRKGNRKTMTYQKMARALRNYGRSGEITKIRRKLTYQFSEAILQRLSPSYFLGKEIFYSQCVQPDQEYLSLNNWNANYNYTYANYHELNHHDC
In short: as §1

ELF4 = ELF4 (Homo sapiens, UniProt Q99607 1-663); conditions: protein: recombinant; tags: N-terminal GST; dsDNA, one strand shown
Sequence of ELF4 (Q99607 whole entry): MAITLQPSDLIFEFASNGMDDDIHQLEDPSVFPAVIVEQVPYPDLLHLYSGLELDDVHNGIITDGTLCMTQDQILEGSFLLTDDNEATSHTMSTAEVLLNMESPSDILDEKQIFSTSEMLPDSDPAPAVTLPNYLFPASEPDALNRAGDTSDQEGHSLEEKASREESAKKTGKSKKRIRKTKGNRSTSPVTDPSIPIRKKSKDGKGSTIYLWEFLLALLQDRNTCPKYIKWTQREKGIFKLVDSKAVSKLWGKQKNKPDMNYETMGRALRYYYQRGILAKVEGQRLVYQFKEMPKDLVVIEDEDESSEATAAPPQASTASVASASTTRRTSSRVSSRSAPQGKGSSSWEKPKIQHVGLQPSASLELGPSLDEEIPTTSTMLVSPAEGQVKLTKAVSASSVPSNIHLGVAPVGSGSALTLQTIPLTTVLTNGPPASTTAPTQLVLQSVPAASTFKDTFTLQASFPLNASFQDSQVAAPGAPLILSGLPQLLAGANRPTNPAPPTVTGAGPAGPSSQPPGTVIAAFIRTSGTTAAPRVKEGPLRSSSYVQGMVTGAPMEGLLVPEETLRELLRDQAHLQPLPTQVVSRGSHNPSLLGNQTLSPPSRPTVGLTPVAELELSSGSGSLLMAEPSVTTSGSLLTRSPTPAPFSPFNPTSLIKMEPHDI
In short: as §1

ELK4 = target: T3, ELK4 (Homo sapiens, UniProt P28324-2 1-405); conditions: protein: recombinant; tags: N-terminal GST; dsDNA, one strand shown
T3 sequence: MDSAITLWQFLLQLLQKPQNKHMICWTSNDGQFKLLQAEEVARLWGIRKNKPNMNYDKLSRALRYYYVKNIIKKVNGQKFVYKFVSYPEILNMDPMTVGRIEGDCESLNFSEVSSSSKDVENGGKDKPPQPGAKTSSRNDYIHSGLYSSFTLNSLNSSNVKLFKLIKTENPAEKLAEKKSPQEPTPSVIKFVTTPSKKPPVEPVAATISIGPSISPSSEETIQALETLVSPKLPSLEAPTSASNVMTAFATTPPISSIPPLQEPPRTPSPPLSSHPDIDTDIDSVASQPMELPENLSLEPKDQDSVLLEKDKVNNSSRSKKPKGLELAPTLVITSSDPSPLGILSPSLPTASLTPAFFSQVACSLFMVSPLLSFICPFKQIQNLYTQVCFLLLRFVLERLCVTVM
In short: as §1

ETV2 = target: T4, ETV2 (Homo sapiens, UniProt O00321 1-342); conditions: protein: recombinant; tags: N-terminal GST; dsDNA, one strand shown
T4 sequence: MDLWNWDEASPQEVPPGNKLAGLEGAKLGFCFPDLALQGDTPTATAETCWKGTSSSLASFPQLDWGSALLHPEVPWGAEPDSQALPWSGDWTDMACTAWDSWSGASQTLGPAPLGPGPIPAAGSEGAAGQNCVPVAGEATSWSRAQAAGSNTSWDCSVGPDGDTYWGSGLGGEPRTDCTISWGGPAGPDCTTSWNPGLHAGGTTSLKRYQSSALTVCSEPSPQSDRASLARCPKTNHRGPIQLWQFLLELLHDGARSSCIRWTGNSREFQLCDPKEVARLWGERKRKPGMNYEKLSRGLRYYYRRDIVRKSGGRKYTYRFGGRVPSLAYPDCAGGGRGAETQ
In short: as §1

ELF3 = target: T5, ELF3 (Homo sapiens, UniProt P78545 1-371); conditions: protein: recombinant; tags: N-terminal GST; dsDNA, one strand shown
T5 sequence: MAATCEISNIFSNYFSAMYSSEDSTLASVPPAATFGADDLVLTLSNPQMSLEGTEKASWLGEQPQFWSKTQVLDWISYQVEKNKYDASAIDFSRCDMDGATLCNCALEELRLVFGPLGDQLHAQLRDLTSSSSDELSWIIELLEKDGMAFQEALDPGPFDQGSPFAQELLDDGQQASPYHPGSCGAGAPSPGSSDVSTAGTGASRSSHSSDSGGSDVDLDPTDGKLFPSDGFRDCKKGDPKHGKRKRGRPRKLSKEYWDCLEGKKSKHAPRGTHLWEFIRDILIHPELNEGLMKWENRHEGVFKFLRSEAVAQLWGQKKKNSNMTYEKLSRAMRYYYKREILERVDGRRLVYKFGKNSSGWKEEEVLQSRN
In short: as §1

ETV1 = ETV1 (Homo sapiens, UniProt P50549 1-477); conditions: protein: recombinant; tags: N-terminal GST; dsDNA, one strand shown
Sequence of ETV1 (P50549 whole entry): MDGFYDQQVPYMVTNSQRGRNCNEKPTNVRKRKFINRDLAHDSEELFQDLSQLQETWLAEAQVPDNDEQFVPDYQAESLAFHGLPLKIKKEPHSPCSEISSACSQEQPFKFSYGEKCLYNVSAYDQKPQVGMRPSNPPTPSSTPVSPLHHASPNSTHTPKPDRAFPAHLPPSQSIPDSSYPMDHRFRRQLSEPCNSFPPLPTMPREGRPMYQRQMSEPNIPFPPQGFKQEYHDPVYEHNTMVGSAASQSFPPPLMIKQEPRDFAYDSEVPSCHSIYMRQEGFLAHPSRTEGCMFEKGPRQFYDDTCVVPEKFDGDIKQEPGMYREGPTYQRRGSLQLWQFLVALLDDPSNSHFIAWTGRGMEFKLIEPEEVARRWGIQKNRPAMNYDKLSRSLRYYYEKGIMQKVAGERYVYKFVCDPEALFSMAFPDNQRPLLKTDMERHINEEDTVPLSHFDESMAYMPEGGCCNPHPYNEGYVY
In short: as §1

ERF = target: T6, ERF (Homo sapiens, UniProt P50548 1-548); conditions: protein: recombinant; tags: N-terminal GST; dsDNA, one strand shown
T6 sequence: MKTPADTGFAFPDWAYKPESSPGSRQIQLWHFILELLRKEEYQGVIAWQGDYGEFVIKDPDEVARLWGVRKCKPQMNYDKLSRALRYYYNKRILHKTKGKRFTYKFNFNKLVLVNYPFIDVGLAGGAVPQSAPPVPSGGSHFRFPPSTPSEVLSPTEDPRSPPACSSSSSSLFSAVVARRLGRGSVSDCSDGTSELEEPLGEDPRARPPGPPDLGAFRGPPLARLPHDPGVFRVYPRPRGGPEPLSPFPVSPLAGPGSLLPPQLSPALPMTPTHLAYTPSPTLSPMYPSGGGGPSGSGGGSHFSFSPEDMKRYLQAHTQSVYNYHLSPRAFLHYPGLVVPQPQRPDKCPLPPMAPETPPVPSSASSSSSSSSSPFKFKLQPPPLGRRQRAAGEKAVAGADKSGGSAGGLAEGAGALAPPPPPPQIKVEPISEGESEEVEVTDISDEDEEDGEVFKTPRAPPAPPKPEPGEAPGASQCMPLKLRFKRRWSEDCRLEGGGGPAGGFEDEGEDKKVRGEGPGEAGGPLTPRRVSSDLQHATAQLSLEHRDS
In short: as §1

ETV3L = target: T7, ETV3L (Homo sapiens, UniProt Q6ZN32 1-361); conditions: protein: recombinant; tags: N-terminal GST; dsDNA, one strand shown
T7 sequence: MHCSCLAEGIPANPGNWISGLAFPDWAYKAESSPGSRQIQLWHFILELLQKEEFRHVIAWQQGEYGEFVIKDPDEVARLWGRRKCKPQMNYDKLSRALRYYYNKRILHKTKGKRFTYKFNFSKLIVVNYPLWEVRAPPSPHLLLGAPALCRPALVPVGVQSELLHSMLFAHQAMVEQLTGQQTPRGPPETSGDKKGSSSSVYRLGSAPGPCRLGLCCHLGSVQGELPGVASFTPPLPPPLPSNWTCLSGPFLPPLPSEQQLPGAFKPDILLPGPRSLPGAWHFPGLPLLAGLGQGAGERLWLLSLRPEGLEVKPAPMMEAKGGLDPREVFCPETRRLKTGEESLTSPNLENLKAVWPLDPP
In short: as §1

ETS2 = target: T8, ETS2 (Homo sapiens, UniProt P15036 1-469); conditions: protein: recombinant; tags: N-terminal GST; dsDNA, one strand shown
T8 sequence: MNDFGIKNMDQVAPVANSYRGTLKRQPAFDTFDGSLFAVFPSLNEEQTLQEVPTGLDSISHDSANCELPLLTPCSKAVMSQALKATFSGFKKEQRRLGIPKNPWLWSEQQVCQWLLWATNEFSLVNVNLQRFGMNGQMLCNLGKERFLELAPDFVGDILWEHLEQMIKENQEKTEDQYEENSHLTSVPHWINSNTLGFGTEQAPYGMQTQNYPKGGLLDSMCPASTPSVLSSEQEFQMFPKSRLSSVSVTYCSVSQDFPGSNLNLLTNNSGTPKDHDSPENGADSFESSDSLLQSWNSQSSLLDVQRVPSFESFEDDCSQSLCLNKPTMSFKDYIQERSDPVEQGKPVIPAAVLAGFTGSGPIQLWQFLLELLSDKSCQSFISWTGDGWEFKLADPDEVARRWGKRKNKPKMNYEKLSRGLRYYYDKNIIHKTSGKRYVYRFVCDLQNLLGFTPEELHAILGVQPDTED
In short: as §1

SPDEF = target: T9, SPDEF (Homo sapiens, UniProt O95238 1-335); conditions: protein: recombinant; tags: N-terminal GST; dsDNA, one strand shown
T9 sequence: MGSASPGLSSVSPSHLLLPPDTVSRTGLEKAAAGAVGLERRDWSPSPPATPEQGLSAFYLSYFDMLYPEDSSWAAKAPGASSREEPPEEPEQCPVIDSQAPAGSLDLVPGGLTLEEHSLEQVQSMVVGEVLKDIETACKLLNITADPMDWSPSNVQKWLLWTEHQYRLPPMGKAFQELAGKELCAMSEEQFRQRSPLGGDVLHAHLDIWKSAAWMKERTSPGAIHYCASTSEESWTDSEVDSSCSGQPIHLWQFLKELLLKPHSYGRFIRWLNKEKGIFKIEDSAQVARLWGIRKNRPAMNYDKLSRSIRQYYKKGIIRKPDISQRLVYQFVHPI
In short: as §1

ETV7 = target: T10, ETV7 (Homo sapiens, UniProt Q9Y603 1-341); conditions: protein: recombinant; tags: N-terminal GST; dsDNA, one strand shown
T10 sequence: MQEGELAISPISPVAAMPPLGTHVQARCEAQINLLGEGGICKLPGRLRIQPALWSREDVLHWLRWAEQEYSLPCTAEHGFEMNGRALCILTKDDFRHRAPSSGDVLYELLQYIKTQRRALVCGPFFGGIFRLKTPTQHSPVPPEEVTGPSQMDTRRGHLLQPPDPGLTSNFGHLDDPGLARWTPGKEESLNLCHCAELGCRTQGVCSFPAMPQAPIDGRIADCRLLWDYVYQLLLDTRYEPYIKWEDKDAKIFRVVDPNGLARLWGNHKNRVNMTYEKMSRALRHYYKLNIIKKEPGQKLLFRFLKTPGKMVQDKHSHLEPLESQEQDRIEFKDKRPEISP
In short: as §1

ELF5 = target: T11, ELF5 (Homo sapiens, UniProt Q9UKW6-2 1-255); conditions: protein: recombinant; tags: N-terminal GST; dsDNA, one strand shown
T11 sequence: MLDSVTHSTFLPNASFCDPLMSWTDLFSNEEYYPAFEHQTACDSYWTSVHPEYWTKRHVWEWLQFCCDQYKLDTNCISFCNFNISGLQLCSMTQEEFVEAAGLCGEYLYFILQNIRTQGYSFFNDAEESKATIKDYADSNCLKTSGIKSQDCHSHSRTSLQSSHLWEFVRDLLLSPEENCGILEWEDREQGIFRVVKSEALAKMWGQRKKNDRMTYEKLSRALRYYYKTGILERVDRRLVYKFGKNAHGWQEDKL
In short: as §1

ETV3 = target: T12, ETV3 (Homo sapiens, UniProt P41162-2 1-143); conditions: protein: recombinant; tags: N-terminal GST; dsDNA, one strand shown
T12 sequence: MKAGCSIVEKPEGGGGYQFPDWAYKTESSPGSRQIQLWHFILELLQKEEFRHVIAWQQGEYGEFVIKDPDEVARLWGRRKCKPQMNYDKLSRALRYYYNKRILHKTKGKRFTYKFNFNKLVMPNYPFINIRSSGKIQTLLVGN
In short: as §1

ETV6 = ETV6 (Homo sapiens, UniProt P41212 1-452); conditions: protein: recombinant; tags: N-terminal GST; dsDNA, one strand shown
Sequence of ETV6 (P41212 whole entry): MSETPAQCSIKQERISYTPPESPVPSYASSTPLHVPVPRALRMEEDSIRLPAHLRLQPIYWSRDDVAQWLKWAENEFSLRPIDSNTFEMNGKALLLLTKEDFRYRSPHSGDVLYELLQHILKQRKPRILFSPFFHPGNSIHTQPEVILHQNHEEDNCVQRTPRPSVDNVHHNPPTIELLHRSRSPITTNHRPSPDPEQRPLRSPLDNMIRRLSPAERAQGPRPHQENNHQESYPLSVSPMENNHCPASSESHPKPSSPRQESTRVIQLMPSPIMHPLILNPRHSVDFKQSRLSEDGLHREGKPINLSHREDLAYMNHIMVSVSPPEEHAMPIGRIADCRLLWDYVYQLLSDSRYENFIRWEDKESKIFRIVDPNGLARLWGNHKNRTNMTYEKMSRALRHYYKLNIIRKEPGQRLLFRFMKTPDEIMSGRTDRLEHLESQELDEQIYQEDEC
In short: as §1

| Sequence | binding signal (FEV) | binding signal (ETV5) | binding signal (HSF1) | binding signal (SPIC) | binding signal (ELF4) | binding signal (ELK4) | binding signal (ETV2) | binding signal (ELF3) | binding signal (ETV1) | binding signal (ERF) | binding signal (ETV3L) | binding signal (ETS2) | binding signal (SPDEF) | binding signal (ETV7) | binding signal (ELF5) | binding signal (ETV3) | binding signal (ETV6) |
| --- | --- | --- | --- | --- | --- | --- | --- | --- | --- | --- | --- | --- | --- | --- | --- | --- | --- |
| ACCATC | 1.13 fold enrichment (6-mer frequency, TF over GST control) | 1.11 fold enrichment (6-mer frequency, TF over GST control) | 1.14 fold enrichment (6-mer frequency, TF over GST control) | 1.02 fold enrichment (6-mer frequency, TF over GST control) | 1.12 fold enrichment (6-mer frequency, TF over GST control) | 1.13 fold enrichment (6-mer frequency, TF over GST control) | 1.06 fold enrichment (6-mer frequency, TF over GST control) | 1.19 fold enrichment (6-mer frequency, TF over GST control) | 1.03 fold enrichment (6-mer frequency, TF over GST control) | 1.14 fold enrichment (6-mer frequency, TF over GST control) | 1.13 fold enrichment (6-mer frequency, TF over GST control) | 1.12 fold enrichment (6-mer frequency, TF over GST control) | 1.09 fold enrichment (6-mer frequency, TF over GST control) | 1.16 fold enrichment (6-mer frequency, TF over GST control) | 1.06 fold enrichment (6-mer frequency, TF over GST control) | 1.03 fold enrichment (6-mer frequency, TF over GST control) | 1.06 fold enrichment (6-mer frequency, TF over GST control) |
| GAACAC | 1.08 fold enrichment (6-mer frequency, TF over GST control) | 1.08 fold enrichment (6-mer frequency, TF over GST control) | 1.21 fold enrichment (6-mer frequency, TF over GST control) | 1.18 fold enrichment (6-mer frequency, TF over GST control) | 1.13 fold enrichment (6-mer frequency, TF over GST control) | 1.17 fold enrichment (6-mer frequency, TF over GST control) | 1.33 fold enrichment (6-mer frequency, TF over GST control) | 1.13 fold enrichment (6-mer frequency, TF over GST control) | 1.18 fold enrichment (6-mer frequency, TF over GST control) | 1.11 fold enrichment (6-mer frequency, TF over GST control) | 1.18 fold enrichment (6-mer frequency, TF over GST control) | 1.12 fold enrichment (6-mer frequency, TF over GST control) | 1.26 fold enrichment (6-mer frequency, TF over GST control) | 1.15 fold enrichment (6-mer frequency, TF over GST control) | 1.17 fold enrichment (6-mer frequency, TF over GST control) | 1.14 fold enrichment (6-mer frequency, TF over GST control) | 1.13 fold enrichment (6-mer frequency, TF over GST control) |
